Measurements as given in PubChem BioAssay.
Where “and” joins values, the source holds several entries; their conditions need not be identical. Equal values may be shown once. Calls of active or inactive are those of the source. Unless noted, no rule for the calls is given here.

Key:
[1] = system: Aerobactin synthetase IucA (Klebsiella pneumoniae); test: inhibition of K. pneumoniae IucA enzyme – biochemical, Tocris library, absorbance (AID 1345561); settings: purified IucA enzyme assay, absorbance (OD) read-out; stronger effect = lower value;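 tested at 8 µM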;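 also: 100% = enzyme without compound and 0% = no enzyme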
[2] = viability loss with induced miR-34 in A549 – imaging, A549 dox-inducible miR-34, nuclei and caspase counts, primary screen (AID 1347080;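 active = compounds whose cell count with miR-34 switched on is under 0.7 times the count with it off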); settings: A549 miR-34 inducible, Hoechst nuclei count, 48 h
[3] = galactose survival enhancers in mitochondrial complex I cybrids – cell-based, galactose medium, ATP luminescence, primary screen (AID 1645843;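 active = z-score of at least 1.8 in each of two replicates, scored against plate mean and spread of sample wells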;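 also: positive z means more ATP and so rescue of galactose-driven cybrid death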); settings: complex I mutant cybrid cells, 72 h, stronger effect = higher value
[4] = compounds altering circadian rhythm period length – cell-based, LOPAC library, luminescence reporter (AID 2774); settings: circadian reporter cells, at 7 µM, actives lie on both sides;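 also: values are relative to mean of DMSO wells on each plate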
[5] = system: Hepatitis C virus NS3 helicase; test: blockers of NS3h binding to ssDNA – biochemical, fluorescence polarization, LOPAC1280 library, primary screen (AID 687035; in the data active = inhibition above about 37%); settings: Purified HCV NS3 helicase, Cy5-dT15 ssDNA binding fluorescence polarization; stronger effect = higher value; concentration not given here
[6] = compounds altering Cy5-DNA-NS3h complex signal – biochemical, LOPAC1280, artefact control for HCV NS3 helicase inhibitor project (AID 687037); settings: Cy5-DNA-NS3h complex fluorescence interference counterscreen
[7] = compounds altering viability of human ES cells (AID 493140); settings: human embryonic stem cell survival screen; stronger effect = higher value;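 also: cells exposed to compounds for four days before counting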
[8] = stronger effect = lower value, cell number ratio, induced over uninduced
[9] = measured here: relative caspase fold change +Dox/-Dox
[10] = measured here: total cells with miR-34 induction, stronger effect = lower value
[11] = measured here: total cells without miR-34 induction

SMILES	remaining activity [1]	fold change [2, 8]	fold change [2, 9]	cell count [2, 10]	cell count [2, 11]	z-score [3]	period change [4]	inhibition [5]	fluorescence ratio (interference) [6]	survival [7]
N=C(CC(O)COc1ccccc1-c1ccccc1)N1CCCCC1 (stereo unspecified)	113% (inactive)	0.933 (inactive)	0.891	6170	6610	-0.28 (inactive)	–	–	–	–
COc1cc(/C=C/c2ccc(OC)cc2OC)cc(OC)c1	117% (inactive)	0.956 (inactive) and 0.973 (inactive)	1.53 and 0.719	1820 and 3000	1910 and 3090	-0.41 (inactive)	–	–	–	–
CCCCCCNC(=O)Nc1ccc(S(=O)(=O)Nc2ccc(CCNC[C@H](O)COc3ccc(O)cc3)cc2)cc1	94.3% (inactive)	0.938 (inactive)	1.32	8320	8870	-0.435 (inactive)	–	–	–	–
CCCCCCCCC(=O)NCc1cc(OC)c(O)cc1I	120% (inactive)	0.949 (inactive)	0.652	8140	8580	-0.615 (inactive)	–	–	–	–
N#Cc1cc2[nH]c(=O)c(=O)[nH]c2cc1[N+](=O)[O-]	113% (inactive)	0.891 (inactive)	1.62	9010	10100	0.095 (inactive)	–	–	–	–
O=C1CC2(CCCC2)CC(=O)N1CCCCNCC1COc2ccccc2O1 (stereo unspecified)	102% (inactive)	0.892 (inactive)	0.89	8660	9710	-1.01 (inactive)	–	–	–	–
CC(C)(C)n1nc(-c2cccc3ccccc23)c2c(N)ncnc21	117% (inactive)	0.947 (inactive)	1.81	3180	3350	-0.105 (inactive)	–	–	–	–
N=C(N)c1ccc(N2CCN(C3CCN(CC(=O)O)CC3)CC2)cc1	115% (inactive)	1 (inactive)	0.72	9390	9350	-0.165 (inactive)	–	–	–	–
BrC1C(Br)C(Br)C(Br)C(Br)C1Br (stereo unspecified)	107% (inactive)	1.04 (inactive)	1.17	7970	7680	-0.62 (inactive)	–	–	–	–
COC(=O)C(Cc1ccc(OCCn2c(=O)sc3cc(C(=O)c4ccccc4)ccc32)cc1)C(=O)OC	104% (inactive)	0.909 (inactive)	1.26	8190	9020	-0.89 (inactive)	–	–	–	–
CCOC(=O)C1=C(C)NC(c2ccccc2)=C(C(=O)OCc2ccc([N+](=O)[O-])cc2)C1C#Cc1ccccc1 (stereo unspecified)	124% (inactive)	0.924 (inactive)	0.543	7910	8560	0.3 (inactive)	–	–	–	–
CCCCn1c(=O)c2[nH]c(C34CC5CC(CC3C5)C4)nc2n(CCCO)c1=O	106% (inactive)	1.02 (inactive)	1.81	5180	5060	0.41 (inactive)	–	–	–	–
CCN(CC)CC1CCN(c2ncc3ncnc(Nc4ccc(F)c(Cl)c4)c3n2)CC1	124% (inactive)	0.891 (inactive)	1.55	1440	1620	-0.675 (inactive)	–	–	–	–
CN(C)[C@@H]1CCc2[nH]c3ccc(NC(=O)c4ccc(F)cc4)cc3c2C1	77.6% (inactive)	0.87 (inactive)	1.77	8840	10200	0.495 (inactive)	–	–	–	–
COc1cc([C@@H]2c3cc4c(cc3C(OC3OC5COC(C)OC5C(O)C3O)C3COC(=O)[C@@H]32)OCO4)cc(OC)c1O (stereo partly specified)	116% (inactive)	1.07 (inactive)	0.575	4900	4590	-0.765 (inactive)	–	–	–	–
N=C(N)S/C=C\C(=O)O	104% (inactive)	0.952 (inactive)	0.563	8330	8750	-0.28 (inactive)	–	–	–	–
COc1ccccc1N1CCN(CCn2c(=O)[nH]c3c([nH]c4ccccc43)c2=O)CC1	108% (inactive)	0.88 (inactive)	0.64	8910	10100	1.92 (active)	–	–	–	–
Cn1cnnc1Sc1c([N+](=O)[O-])ncn1C	103% (inactive)	0.949 (inactive)	1.89	8370	8820	-0.12 (inactive)	–	–	–	–
O=C(O)COc1cccc(-c2ocnc2-c2nc(-c3ccccc3)c(-c3ccccc3)o2)c1	118% (inactive)	0.961 (inactive)	0.827	8540	8890	0.465 (inactive)	–	–	–	–
O=c1[nH]c2cc(Cl)ccc2c(O)c1-c1cccc(Oc2ccccc2)c1	103% (inactive)	0.963 (inactive)	0.827	8760	9100	0.335 (inactive)	–	–	–	–
CC(=O)c1ccc2c(c1)[C@@H]1C=CC[C@@H]1[C@H](c1cc3c(cc1Br)OCO3)N2	128% (inactive)	1.21 (inactive) and 1.03 (inactive)	0.332 and 1.3	2540 and 1820	2100 and 1760	-0.965 (inactive)	–	–	–	–
NS(=O)(=O)c1cccc2c1c([N+](=O)[O-])cc1nc(O)c(O)nc12	120% (inactive)	1.03 (inactive) and 0.923 (inactive)	1.03 and 0.947	11000 and 9080	10700 and 9830	0.68 (inactive) and 0.65 (inactive)	0.35 h (inactive)	-6% (inactive)	1 (inactive)	–
Cc1ccc(OC[C@@H](O)[C@H](C)NC(C)C)c2c1CCC2	82.6% (inactive)	0.94 (inactive)	1.07	8280	8800	-0.36 (inactive)	–	–	–	–
COC(=O)/C=C/c1cc(O)ccc1O	98.4% (inactive)	0.869 (inactive)	0.871	8110	9340	-1.21 (inactive)	–	–	–	85.3 (inactive)
COC(=O)c1c(-c2cc(OC)c(OC)c(OC)c2)c2ccnc(OCc3ncccn3)c2c(=O)n1Cc1ccnc(C)c1	117% (inactive)	0.972 (inactive)	0.845	8000	8240	-0.06 (inactive)	0.03 h (inactive)	–	–	–
CC(C)c1ccc(C(=O)c2cccs2)c(SCCCCCCCCN(C)C)n1	107% (inactive)	1.16 (inactive)	1.04	3590	3100	-1.04 (inactive)	–	–	–	–
